{
  "source": "the OligoGym collection",
  "data": [
    {"target": "SLC25A5", "experiment": "pooled miR-30 sensor sort-seq; sequence = guide strand", "conditions": "shRNA", "values": [
      {"sequence": "TTGCTTATCTGCAGTGATCTGC", "sensor-assay potency score (higher = more potent)": -0.049},
      {"sequence": "TTTGTATTGCTTATCTGCAGTG", "sensor-assay potency score (higher = more potent)": -0.375},
      {"sequence": "TTTGTAGATCTTAACCAGGCAG", "sensor-assay potency score (higher = more potent)": -0.343},
      {"sequence": "TCTGCAGTGATCTGCTTGCTGG", "sensor-assay potency score (higher = more potent)": -0.995},
      {"sequence": "TATCTGATGACATTGGCCAGGT", "sensor-assay potency score (higher = more potent)": 0.271},
      {"sequence": "TTATCTTTGAAGGCGAAGTTAA", "sensor-assay potency score (higher = more potent)": -1.05},
      {"sequence": "TTCATCATACAAGACAAGCACA", "sensor-assay potency score (higher = more potent)": -1.02},
      {"sequence": "TGCAGTGTCATAGATACCGAAG", "sensor-assay potency score (higher = more potent)": -1.43},
      {"sequence": "TTCATCACGAGCAATCTTCCGC", "sensor-assay potency score (higher = more potent)": -0.132},
      {"sequence": "TTGCAGTGTCATAGATACCGAA", "sensor-assay potency score (higher = more potent)": -0.793},
      {"sequence": "ATGGATAGGAAGTCAACCCGGC", "sensor-assay potency score (higher = more potent)": -0.119},
      {"sequence": "AGATTTGTAGATCTTAACCAGG", "sensor-assay potency score (higher = more potent)": -1.69},
      {"sequence": "TTGTATTGCTTATCTGCAGTGA", "sensor-assay potency score (higher = more potent)": -0.0407},
      {"sequence": "TCTCTTGTCCACACCACCCAGG", "sensor-assay potency score (higher = more potent)": -0.852},
      {"sequence": "TTGTATTTATCTTTGAAGGCGA", "sensor-assay potency score (higher = more potent)": -0.168},
      {"sequence": "TCGGTAGATGATAATACCCTGC", "sensor-assay potency score (higher = more potent)": -0.461},
      {"sequence": "TACAAGACAAGCACAAAAGCAC", "sensor-assay potency score (higher = more potent)": 0.0644},
      {"sequence": "TTATCTGCAGTGATCTGCTTGC", "sensor-assay potency score (higher = more potent)": 0.187},
      {"sequence": "TTGCTTCCCATTTTCAACCAGT", "sensor-assay potency score (higher = more potent)": -0.278},
      {"sequence": "TATAATGCCTTTGTATTGCTTA", "sensor-assay potency score (higher = more potent)": 0.347},
      {"sequence": "TTCTCTTGTCCACACCACCCAG", "sensor-assay potency score (higher = more potent)": -1.25},
      {"sequence": "TCACGAGCAATCTTCCGCCAGC", "sensor-assay potency score (higher = more potent)": -0.904},
      {"sequence": "TTGTAGATCTTAACCAGGCAGT", "sensor-assay potency score (higher = more potent)": -0.456},
      {"sequence": "TGCCTTTGTATTGCTTATCTGC", "sensor-assay potency score (higher = more potent)": -0.404}
    ]}
  ]
}
